Source: ChEMBL document CHEMBL1961873, “Compounds: GSK PKIS; Assays: Nanosyn kinase panel” (2012)

Tests used:
[1] = molecular target: T1, Inhibitor of nuclear factor kappa-B kinase subunit epsilon (Homo sapiens) (UniProt Q14164); conditions: at 1 µM;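 further: reported values are averaged percent inhibition figures against human IKKε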
T1 sequence (whole entry): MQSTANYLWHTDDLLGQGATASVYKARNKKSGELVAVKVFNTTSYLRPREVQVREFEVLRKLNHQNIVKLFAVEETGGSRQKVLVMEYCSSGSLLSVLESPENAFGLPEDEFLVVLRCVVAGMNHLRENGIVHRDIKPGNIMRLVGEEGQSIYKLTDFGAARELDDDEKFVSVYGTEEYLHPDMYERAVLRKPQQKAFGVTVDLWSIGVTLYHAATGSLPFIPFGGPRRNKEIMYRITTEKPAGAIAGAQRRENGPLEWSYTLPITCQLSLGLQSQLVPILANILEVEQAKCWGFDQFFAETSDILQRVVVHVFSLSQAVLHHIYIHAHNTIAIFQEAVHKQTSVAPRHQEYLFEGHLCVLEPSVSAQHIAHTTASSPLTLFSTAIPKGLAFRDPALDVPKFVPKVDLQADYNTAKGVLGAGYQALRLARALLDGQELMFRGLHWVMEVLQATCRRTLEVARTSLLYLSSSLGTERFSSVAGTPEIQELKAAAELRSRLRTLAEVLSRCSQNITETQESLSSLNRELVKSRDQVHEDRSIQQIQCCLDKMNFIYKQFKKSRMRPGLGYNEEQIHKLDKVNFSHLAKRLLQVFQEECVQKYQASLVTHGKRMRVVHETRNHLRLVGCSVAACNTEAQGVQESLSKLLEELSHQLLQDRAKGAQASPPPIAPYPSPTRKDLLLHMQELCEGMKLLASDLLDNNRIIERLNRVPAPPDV

[2] = molecular target: T2, Serine/threonine-protein kinase Nek1 (Homo sapiens) (UniProt Q96PY6); conditions: at 0.1 µM
T2 sequence (whole entry): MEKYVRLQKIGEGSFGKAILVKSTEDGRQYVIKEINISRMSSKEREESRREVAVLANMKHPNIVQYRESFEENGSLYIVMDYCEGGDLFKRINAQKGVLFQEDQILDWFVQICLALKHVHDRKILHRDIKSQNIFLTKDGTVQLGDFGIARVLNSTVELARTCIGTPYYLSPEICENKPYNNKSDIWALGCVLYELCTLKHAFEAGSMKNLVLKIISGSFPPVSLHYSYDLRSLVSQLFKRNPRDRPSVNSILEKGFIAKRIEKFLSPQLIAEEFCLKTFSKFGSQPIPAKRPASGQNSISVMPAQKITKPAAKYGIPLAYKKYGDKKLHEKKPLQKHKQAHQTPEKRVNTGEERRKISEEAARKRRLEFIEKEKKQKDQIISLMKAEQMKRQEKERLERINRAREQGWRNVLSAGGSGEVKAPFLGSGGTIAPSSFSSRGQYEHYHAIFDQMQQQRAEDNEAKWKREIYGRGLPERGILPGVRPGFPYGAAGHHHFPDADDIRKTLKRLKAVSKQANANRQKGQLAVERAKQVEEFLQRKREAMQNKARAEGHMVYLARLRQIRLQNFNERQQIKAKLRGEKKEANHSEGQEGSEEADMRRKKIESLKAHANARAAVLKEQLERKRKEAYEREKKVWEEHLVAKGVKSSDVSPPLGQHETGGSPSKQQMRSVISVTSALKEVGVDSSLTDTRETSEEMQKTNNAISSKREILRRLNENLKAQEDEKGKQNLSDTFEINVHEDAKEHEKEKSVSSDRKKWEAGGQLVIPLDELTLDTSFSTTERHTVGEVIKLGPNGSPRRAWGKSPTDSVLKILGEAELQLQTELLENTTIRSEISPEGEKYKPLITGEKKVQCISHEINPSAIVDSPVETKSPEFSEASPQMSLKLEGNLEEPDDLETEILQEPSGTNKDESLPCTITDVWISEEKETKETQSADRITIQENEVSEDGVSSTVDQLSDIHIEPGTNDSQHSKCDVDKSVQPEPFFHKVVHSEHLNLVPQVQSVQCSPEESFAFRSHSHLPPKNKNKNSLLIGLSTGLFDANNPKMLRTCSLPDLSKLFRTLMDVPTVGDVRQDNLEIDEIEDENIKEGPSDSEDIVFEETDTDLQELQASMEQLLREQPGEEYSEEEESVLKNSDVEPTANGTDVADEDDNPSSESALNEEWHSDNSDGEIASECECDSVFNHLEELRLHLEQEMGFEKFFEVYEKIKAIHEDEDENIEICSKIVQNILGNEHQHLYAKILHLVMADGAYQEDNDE

[3] = molecular target: T2, Serine/threonine-protein kinase Nek1 (Homo sapiens); conditions: at 1 µM
[4] = molecular target: T3, Serine/threonine-protein kinase Nek2 (Homo sapiens) (UniProt P51955); conditions: at 0.1 µM
T3 sequence (whole entry): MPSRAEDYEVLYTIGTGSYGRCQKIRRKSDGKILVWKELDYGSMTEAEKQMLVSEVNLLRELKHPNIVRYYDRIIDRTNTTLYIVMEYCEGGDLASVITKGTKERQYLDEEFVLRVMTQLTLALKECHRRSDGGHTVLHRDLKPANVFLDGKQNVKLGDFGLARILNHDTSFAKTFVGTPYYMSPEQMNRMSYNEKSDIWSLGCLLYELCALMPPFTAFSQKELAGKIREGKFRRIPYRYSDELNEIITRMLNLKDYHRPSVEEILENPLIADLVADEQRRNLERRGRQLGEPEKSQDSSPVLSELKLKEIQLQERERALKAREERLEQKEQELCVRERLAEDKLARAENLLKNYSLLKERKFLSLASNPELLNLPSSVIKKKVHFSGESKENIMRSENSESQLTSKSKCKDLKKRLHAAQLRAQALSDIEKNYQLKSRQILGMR

[5] = molecular target: T3, Serine/threonine-protein kinase Nek2 (Homo sapiens); conditions: at 1 µM
[6] = molecular target: Serine/threonine-protein kinase Nek6 (Homo sapiens) (UniProt Q9HC98); conditions: at 0.1 µM
[7] = molecular target: Serine/threonine-protein kinase Nek6 (Homo sapiens) (UniProt Q9HC98); conditions: at 1 µM
[8] = molecular target: Serine/threonine-protein kinase Nek7 (Homo sapiens) (UniProt Q8TDX7); conditions: at 0.1 µM
[9] = molecular target: Serine/threonine-protein kinase Nek7 (Homo sapiens) (UniProt Q8TDX7); conditions: at 1 µM
[10] = molecular target: T4, Serine/threonine-protein kinase Nek9 (Homo sapiens) (UniProt Q8TD19); conditions: at 0.1 µM;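 further: reported value is the mean percent inhibition of NEK9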
T4 sequence (whole entry): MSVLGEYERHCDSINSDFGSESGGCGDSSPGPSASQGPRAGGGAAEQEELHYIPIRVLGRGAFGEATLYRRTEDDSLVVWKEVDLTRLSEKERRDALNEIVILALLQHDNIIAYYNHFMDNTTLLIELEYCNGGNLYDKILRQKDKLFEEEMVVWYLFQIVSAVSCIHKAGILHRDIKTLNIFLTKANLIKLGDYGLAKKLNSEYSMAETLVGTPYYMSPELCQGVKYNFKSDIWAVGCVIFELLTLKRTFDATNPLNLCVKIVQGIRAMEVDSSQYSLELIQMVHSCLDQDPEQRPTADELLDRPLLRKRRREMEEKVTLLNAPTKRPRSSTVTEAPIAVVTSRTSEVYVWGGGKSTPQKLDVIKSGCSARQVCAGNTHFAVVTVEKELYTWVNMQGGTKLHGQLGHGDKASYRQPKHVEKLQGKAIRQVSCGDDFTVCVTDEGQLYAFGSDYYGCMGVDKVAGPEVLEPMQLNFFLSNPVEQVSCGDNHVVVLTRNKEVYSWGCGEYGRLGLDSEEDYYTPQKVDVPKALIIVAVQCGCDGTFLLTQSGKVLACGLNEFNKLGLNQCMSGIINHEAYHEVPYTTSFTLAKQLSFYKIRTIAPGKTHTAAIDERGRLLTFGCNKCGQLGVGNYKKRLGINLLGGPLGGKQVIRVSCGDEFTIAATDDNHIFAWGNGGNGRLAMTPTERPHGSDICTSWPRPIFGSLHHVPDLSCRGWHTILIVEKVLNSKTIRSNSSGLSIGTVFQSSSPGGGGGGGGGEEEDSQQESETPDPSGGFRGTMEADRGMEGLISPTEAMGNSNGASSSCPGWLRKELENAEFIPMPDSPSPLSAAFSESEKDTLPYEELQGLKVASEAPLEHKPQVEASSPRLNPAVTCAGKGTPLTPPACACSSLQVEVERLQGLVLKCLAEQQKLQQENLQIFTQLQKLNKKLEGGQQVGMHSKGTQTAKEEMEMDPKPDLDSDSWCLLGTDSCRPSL

Serine/threonine-protein kinase Nek7 (Homo sapiens), sequence (Q8TDX7 whole entry, looked up): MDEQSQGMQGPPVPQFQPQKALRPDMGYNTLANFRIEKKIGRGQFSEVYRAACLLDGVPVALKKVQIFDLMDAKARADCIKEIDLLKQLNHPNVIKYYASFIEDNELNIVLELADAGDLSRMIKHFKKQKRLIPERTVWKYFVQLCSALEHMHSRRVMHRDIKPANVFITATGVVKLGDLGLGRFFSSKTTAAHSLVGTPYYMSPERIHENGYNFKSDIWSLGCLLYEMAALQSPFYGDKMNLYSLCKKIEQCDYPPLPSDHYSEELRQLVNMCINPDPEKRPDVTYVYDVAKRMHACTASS
Serine/threonine-protein kinase Nek6 (Homo sapiens), sequence (Q9HC98 whole entry): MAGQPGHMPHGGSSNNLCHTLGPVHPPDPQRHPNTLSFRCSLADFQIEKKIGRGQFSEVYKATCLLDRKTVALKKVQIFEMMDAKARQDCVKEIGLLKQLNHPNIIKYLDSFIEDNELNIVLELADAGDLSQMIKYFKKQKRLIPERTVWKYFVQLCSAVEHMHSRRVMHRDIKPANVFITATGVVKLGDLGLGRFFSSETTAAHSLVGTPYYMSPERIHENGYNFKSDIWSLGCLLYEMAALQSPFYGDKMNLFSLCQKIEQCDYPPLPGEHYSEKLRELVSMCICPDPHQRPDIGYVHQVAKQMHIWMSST

Question: With COc1cc2ncnc(Nc3ccc(C)c(O)c3)c2cc1OC as the molecule, how does the inhibition [1] read?
Answer: 6.95%

Question: What about the inhibition [2] of the same molecule?
Answer: 3.4%

Question: And the inhibition [3]?
Answer: 5.46%

Question: And the inhibition [4]?
Answer: 5.78%

Question: And the inhibition [5]?
Answer: 7.02%

Question: And the inhibition [6]?
Answer: 3.27%

Question: What about the inhibition [7] of the same molecule?
Answer: 4.18%

Question: And the inhibition [8]?
Answer: 4.88%

Question: And the inhibition [9]?
Answer: 4.92%

Question: And the inhibition [10]?
Answer: 6.41%
